The results in this text go back to PubChem BioAssay (NCATS).

Molecules are shown by their SMILES. A number with no mark means an inactive call. Inconclusive results are not listed. This is one part of the list. Active and inactive are the calls of the source. Unless noted, the call rests on the fitted dose curve; in most records, active means well fitted curve in the direction sought with a large enough effect; inconclusive means small, poorly fitted or top-dose-only effect, or another doubt; inactive means no such curve, though single readings can be large; an effect the other way counts as inactive or inconclusive. Some results are limits rather than exact numbers.

Assay [1] is described as follows: AP1 Signaling Pathway (AID 357; active means well fitted curve in either direction with a large enough effect, not every such curve was filed as active;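 further: ME-180 reporter cells stimulated with EGF at its EC50 level; on the % scale 0 is the no-effect control and ±100 the full control effect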). Particulars: ME-180 (cervical carcinoma) AP-1-bla reporter, EGF-induced, beta-lactamase ratio, 5 h; at 7.69 µM (top of the series) unless noted. The essentials:
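AP-1-bla ME-180 cells, Opti-MEM + 0.5% dialyzed FBS, plated overnight 37 °C. Cpd titration + EC50 EGF, 5 h 37 °C. CCF4 2.5 h RT; ex 405, em 460/530 ratio → %activity, AC50.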

In assay [2] the target is Cytochrome P450 1A2 (Homo sapiens) (UniProt P05177). Briefly: p450-cyp1a2 (AID 410; calls by dose curve; further: potency means the concentration at half of the fitted maximal effect). The essentials:
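Read-out is luminescence from luciferin produced by CYP1A2 demethylation of Luciferin-ME (100uM, at Km). Detection reagent stopped the 60 min NADPH-dependent reaction; signals were normalized to 57 uM furafylline.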

Assay [3] can be described thus: NFAT Signaling Pathway (AID 444; active means well fitted curve in either direction with a large enough effect, not every such curve was filed as active;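 further: carbachol stimulus at about its EC50 of 1 µM final; on the % scale 0 is the no-effect control and ±100 the full control effect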). Particulars: Jurkat NFAT-bla M1, carbachol, beta-lactamase ratio, 5 h; at 7.69 µM (top of the series) unless noted. The essentials:
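Jurkat cells with NFAT-driven β-lactamase reporter and co-expressed M1 receptor, stimulated with carbachol (final 1 uM, ~EC50), compound titration, 5 h at 37 °C. CCF4 loaded 1 h at RT; 460/530 nm ratio gave %activity and AC50.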

Assay [4] is described as follows: Stat Signaling Pathway (AID 446; active means well fitted curve in either direction with a large enough effect, not every such curve was filed as active;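 further: ME-180 cervical cancer cells given 40 pM IL-6 alongside compound; SIE-controlled beta-lactamase reporter measured as 460/530 nm FRET emission ratio; on the % scale 0 is the no-effect control and ±100 the full control effect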). The essentials:
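Overnight-plated ME-180 cells bearing a STAT Inducible Element beta-lactamase reporter; 5 h co-exposure to compound and 40 pM IL-6; values normalized to 300 pM IL-6 and 125 nM JAK inhibitor controls.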

Assay [5] addresses Glucocorticoid receptor (Homo sapiens) (UniProt P04150). In words: GR-GFP Redistribution (AID 450;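 active means compounds whose dose series gives a full or clear partial fitted curve of increased nuclear translocation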; further: potency means the concentration at half of the fitted maximal effect). Particulars: U2OS GR-GFP nuclear translocation, laser cytometry, 2 h.
Assay [6] shares this target. Briefly: GR-EFC Redistribution (AID 451; calls by dose curve; further: potency means the concentration at half of the fitted maximal effect). To be noted: CHO-K1 GR-EFC translocation, beta-gal luminescence, 2 h. The essentials:
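CHO-K1 cells expressing nuclear EA and GR-ED fragments of b-gal; compounds titrated up to 46 uM final, 2 h at 37 C. GR nuclear translocation read as complemented b-gal luminescence after 1 h RT detection.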

Assay [7] has as its target Mitogen-activated protein kinase 10 (Mus musculus) (UniProt Q61831). Briefly: JNK3 AlphaScreen Assay (AID 530; active means well fitted curve in either direction with a large enough effect, not every such curve was filed as active;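 further: kinase came from lysate of stimulated human HepG2 cells; signal reports phosphorylation of biotinylated GST-cJun 1-79 at Ser73 with 10 µM ATP; on the % scale 0 is the no-effect control and ±100 the full control effect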). The essentials:
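HepG2 lysate (IL-1b/TNFa pre-activated) + biotin-GST-cJun 1-79 + anti-pSer73 cJun; cpd titration, 15 min RT; ATP 10 uM start; Tris pH 7.6, MgCl2, DTT, vanadate; beads in EDTA buffer; AlphaScreen.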
On the technique in general: Alpha assays give light when donor and acceptor beads are brought close together.

The target in assay [8] is 3',5'-cyclic-AMP phosphodiesterase 4B (Homo sapiens) (UniProt Q07343). Briefly: qHTS Assay for Inhibitors of PDE-IV (AID 607; active means well fitted activation curve with a large enough effect in the main read-out, with a control signal flat, not every such curve was filed as active; further: % of control where 0% means no effect). In a few lines: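 Live HEK293 cells with a modified cyclic nucleotide-gated (CNG) channel report intracellular cAMP via membrane-potential dye fluorescence (ex 535/em 590 nm). Endogenous PDE-IV was targeted. Compounds were tested at up to 22.9 uM final; RO 20-1724 100 uM served as control.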
Chain of 3',5'-cyclic-AMP phosphodiesterase 4B (Homo sapiens) (Q07343 whole entry, looked up): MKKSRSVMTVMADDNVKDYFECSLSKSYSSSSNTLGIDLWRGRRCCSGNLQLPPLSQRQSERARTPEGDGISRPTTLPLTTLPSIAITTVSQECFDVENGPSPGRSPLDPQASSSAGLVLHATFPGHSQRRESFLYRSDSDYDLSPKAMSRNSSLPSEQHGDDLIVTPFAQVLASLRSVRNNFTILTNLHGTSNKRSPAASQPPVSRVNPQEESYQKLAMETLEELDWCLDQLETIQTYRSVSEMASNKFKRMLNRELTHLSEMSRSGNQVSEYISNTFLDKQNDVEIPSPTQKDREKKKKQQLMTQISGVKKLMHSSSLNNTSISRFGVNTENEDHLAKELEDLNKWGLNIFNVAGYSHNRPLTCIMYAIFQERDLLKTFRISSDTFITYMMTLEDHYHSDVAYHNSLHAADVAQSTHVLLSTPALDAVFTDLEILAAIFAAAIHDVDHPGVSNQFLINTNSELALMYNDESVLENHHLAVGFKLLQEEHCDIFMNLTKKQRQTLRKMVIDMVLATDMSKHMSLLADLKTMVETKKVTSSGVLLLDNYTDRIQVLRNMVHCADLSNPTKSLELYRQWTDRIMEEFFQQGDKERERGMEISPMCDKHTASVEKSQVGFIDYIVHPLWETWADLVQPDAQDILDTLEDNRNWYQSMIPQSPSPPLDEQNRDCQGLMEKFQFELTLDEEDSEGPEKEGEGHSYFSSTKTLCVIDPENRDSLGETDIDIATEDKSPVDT
In general terms: In qHTS, concentration-response curves come from the screen itself.

Assay [9] concerns the target Cytochrome P450 2C9 (Homo sapiens) (UniProt P11712). Briefly: qHTS Assay for Inhibitors and Substrates of Cytochrome P450 2C9 (AID 883). Further: potency means the concentration at half of the fitted maximal effect; nearly all actives have a fitted effect of over 60% in size. The essentials: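 Signal: luciferase luminescence reporting luciferin produced by CYP2C9. Conditions: 10nM enzyme, Luciferin-H 100uM at KM, 25mM KPO4, 37C, 60 min NADPH-driven reaction. Reference: 57uM sulphaphenazole as 100% inhibition.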

The target of assay [10] is Cytochrome P450 3A4 (Homo sapiens) (UniProt P08684). In words: qHTS Assay for Activators of Cytochrome P450 3A4 (AID 885). Further: nearly all actives have a fitted effect of over 65% in size. The essentials:
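Using 20nM recombinant human CYP3A4 in potassium phosphate (200mM), substrate Luciferin-PPXE at 25uM, luminescent luciferin detection followed a 60-min RT NADPH reaction; data scaled to 57 uM ketoconazole.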

Assay [11] has as its target Cytochrome P450 2C19 (Homo sapiens) (UniProt P33261). In words: qHTS Assay for Inhibitors and Substrates of Cytochrome P450 2C19 (AID 899). Further: potency means the concentration at half of the fitted maximal effect; nearly all actives have a fitted effect of over 60% in size. The essentials:
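Signal comes from luciferase acting on luciferin released by CYP2C19-mediated hydroxylation of Luciferin-H EGE, 10uM (KM). Assay mix: 5nM enzyme, 50mM KPO4; 60 min at 37C with NADPH regeneration. Data normalized against 57uM ketoconazole.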

Assay [12] concerns the target Rap guanine nucleotide exchange factor 3 (Homo sapiens) (UniProt O95398). Briefly: Confirmatory qHTS for antagonist of cAMP-regulated guanine nucleotide exchange factor 3 (EPAC1) (AID 1645880). Further: nearly all actives have a fitted effect of over 55% in size. Further: potency means the concentration at half of the fitted maximal effect.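 On activity, negative = inhibition: plate controls were DMSO only for no effect and full effect of the ATA control for full effect.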 To be noted: EPAC1 Rap1B-BODIPY-GDP exchange, fluorescence; activity, negative = inhibition: at 115 µM (top of the series). The essentials: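 Released BODIPY-GDP fluoresces less than Rap1-bound BODIPY-GDP; the signal is followed at 480/540 nm at 5-min intervals over 30 min, after 5 min at room temperature. Reactions contain 100 nM EPAC1, 250 nM RAP1B-BODIPY-GDP and 50 uM GDP; results are normalized to ATA and DMSO.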

For assay [13] the target is unchanged. Briefly: Confirmatory qHTS for agonist of cAMP-regulated guanine nucleotide exchange factor 3 (EPAC1) (AID 1645881).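 Further: EPAC1 catalysed release of BODIPY-GDP from Rap1B seen as fluorescence loss; nearly all actives have a fitted effect of over 75% in size.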
Assay [14] has as its target Rap guanine nucleotide exchange factor 4 (Homo sapiens) (UniProt Q8WZA2). Briefly: Confirmatory qHTS for agonist of cAMP-regulated guanine nucleotide exchange factor 4 (EPAC2) (AID 1645884).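 Further: nucleotide exchange releases bodipy-GDP from Rap1 and this lowers its fluorescence; on the % scale 0 is the no-effect control and ±100 the full control effect; nearly all actives have a fitted effect of over 65% in size.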
The target is the same in assay [15]. In words: Confirmatory qHTS for antagonist of cAMP-regulated guanine nucleotide exchange factor 4 (EPAC2) (AID 1645885). Further: nearly all actives have a fitted effect of over 25% in size. Further: potency means the concentration at half of the fitted maximal effect.
For assay [16], the target named is Rap guanine nucleotide exchange factor 3 (Homo sapiens) (UniProt O95398). Briefly: Counterscreen qHTS for antagonist of cAMP-regulated guanine nucleotide exchange factor 3 (EPAC1) (AID 1645888). Further: % of control where 0% means no effect. In a few lines:
(§1)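 Rap1B–BODIPY-GDP (250 nM) with 50 uM GDP; compounds pin-transferred to 9.74 nM–152 uM final (activator) or from 7.32 nM upwards (inhibitor). Fluorescence Ex/Em 480/540 nm read at 5 and 30 min, then after adding cAMP or buffer, at room temperature.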
A general note: Counterscreens check selectivity or assay interference.

For assay [17] the target is unchanged. Briefly: Counterscreen qHTS for agonist of cAMP-regulated guanine nucleotide exchange factor 3 (EPAC1) (AID 1645889). Further: % of control where 0% means no effect; nearly all actives have a fitted effect of over 40% in size. The essentials: as §1
A short description of assay [18]: qHTS Assay for Inhibitors of Fructose-1,6-bisphosphate Aldolase from Giardia Lamblia: Mammalian cellular toxicity (AID 2786).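 Further: compound exposure lasted 48 h before reading; on the % scale 0 is the no-effect control and ±100 the full control effect; nearly all actives have a fitted effect of over 60% in size.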 In a few lines: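 CHO cells seeded at 250 cells/well with pin-tool-added compound, incubated 48 h at 37 °C, 5% CO2. Viability read as ATP content by ATPlite luminescence after 20 min.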
Assay [19] has as its target Fructose-bisphosphate aldolase (Giardia intestinalis (strain ATCC 50803 / WB clone C6)) (UniProt A8B2U2). Briefly: qHTS Assay for Inhibitors of Fructose-1,6-bisphosphate Aldolase from Giardia Lamblia: Primary screen confirmation (AID 2787).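 Further: aldolase product measured through coupled diaphorase step turning resazurin into fluorescent resorufin; on the % scale 0 is the no-effect control and ±100 the full control effect; nearly all actives have a fitted effect of over 45% in size.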 The essentials: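 FBPA (40 nM in enzyme reagent, with 30 uM ZnCl2) was preincubated 10 min at RT with compound up to 57.5 uM final. Substrate plus coupled detection system was then added, and fluorescence (525/598 nm) was read after 20 min at RT.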

Assay [20] deals with Fructose-bisphosphate aldolase A (Oryctolagus cuniculus) (UniProt P00883). Briefly: qHTS Assay for Inhibitors of Fructose-1,6-bisphosphate Aldolase from Giardia Lamblia: Rabbit FBPA Selectivity (AID 2794). Further: on the % scale 0 is the no-effect control and ±100 the full control effect; nearly all actives have a fitted effect of over 60% in size. The essentials:
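Rabbit FBPA, coupled to a resorufin-type fluorescent read (525/598 nm), tests whether primary hits hit Class I aldolase. Compound (up to 57.5 uM final) sits 10 min at RT with coupling enzyme before substrate/detection mix; read after 20 min RT.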

Assay [21] is described as follows: qHTS Assay for Inhibitors of Fructose-1,6-bisphosphate Aldolase from Giardia Lamblia: Coupling assay counterscreen confirmation (AID 2795). Further: on the % scale 0 is the no-effect control and ±100 the full control effect; nearly all actives have a fitted effect of over 55% in size. The essentials:
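Counterscreen, no aldolase: coupling enzyme reagent + cpd (up to 57.5 uM final), 10 min RT; add substrate + coupling system + AmpLite Red, 20 min RT; fluorescence ex 525/em 598 nm.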

Assay [22] has as its target Tumor susceptibility gene 101 protein (Homo sapiens) (UniProt Q99816). Briefly: qHTS Assay for Iinhibitors of HIV-1 Budding by Blocking the Interaction of PTAP/TSG101: Hit Validation (AID 651600). Further: potency means the concentration at half of the fitted maximal effect; nearly all actives have a fitted effect of over 70% in size. In a few lines: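 Measuring PTAP–Tsg101 interaction by FP: protein at 10 uM and fluorescent peptide at 50 nM (final), buffer 10 mM HEPES pH 7.5 with 0.15 M NaCl, 3 mM EDTA, 0.1 mM TCEP, 0.01% Tween 20; 20 min incubation, r.t.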

Chain of Rap guanine nucleotide exchange factor 4 (Homo sapiens) (Q8WZA2 whole entry, looked up): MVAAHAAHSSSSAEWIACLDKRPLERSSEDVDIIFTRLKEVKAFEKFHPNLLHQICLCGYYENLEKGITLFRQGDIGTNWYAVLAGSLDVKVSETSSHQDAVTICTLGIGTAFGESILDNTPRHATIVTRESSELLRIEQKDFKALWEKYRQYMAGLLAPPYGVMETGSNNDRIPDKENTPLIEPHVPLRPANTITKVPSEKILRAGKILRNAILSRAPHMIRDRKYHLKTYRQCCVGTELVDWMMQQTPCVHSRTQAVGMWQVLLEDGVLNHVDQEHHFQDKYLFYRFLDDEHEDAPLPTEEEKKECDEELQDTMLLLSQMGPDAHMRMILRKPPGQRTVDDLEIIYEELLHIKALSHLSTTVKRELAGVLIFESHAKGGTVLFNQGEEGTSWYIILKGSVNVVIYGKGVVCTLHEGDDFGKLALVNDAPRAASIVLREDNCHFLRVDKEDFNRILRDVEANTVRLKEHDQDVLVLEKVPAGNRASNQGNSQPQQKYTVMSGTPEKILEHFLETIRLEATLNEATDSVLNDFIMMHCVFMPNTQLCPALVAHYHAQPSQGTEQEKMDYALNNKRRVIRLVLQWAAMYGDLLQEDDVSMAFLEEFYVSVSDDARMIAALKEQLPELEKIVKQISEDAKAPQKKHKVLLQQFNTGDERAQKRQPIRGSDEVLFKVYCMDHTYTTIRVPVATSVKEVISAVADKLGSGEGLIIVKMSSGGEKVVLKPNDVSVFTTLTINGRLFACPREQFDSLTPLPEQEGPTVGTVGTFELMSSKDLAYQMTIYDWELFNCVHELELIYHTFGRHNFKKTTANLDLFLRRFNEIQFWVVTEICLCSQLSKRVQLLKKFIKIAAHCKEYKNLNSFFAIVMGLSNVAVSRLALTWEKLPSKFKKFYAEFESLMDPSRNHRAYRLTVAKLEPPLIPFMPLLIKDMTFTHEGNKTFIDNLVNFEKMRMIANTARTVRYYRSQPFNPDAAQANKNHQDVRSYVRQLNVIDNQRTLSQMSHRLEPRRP
Chain of Glucocorticoid receptor (Homo sapiens) (P04150 whole entry, looked up): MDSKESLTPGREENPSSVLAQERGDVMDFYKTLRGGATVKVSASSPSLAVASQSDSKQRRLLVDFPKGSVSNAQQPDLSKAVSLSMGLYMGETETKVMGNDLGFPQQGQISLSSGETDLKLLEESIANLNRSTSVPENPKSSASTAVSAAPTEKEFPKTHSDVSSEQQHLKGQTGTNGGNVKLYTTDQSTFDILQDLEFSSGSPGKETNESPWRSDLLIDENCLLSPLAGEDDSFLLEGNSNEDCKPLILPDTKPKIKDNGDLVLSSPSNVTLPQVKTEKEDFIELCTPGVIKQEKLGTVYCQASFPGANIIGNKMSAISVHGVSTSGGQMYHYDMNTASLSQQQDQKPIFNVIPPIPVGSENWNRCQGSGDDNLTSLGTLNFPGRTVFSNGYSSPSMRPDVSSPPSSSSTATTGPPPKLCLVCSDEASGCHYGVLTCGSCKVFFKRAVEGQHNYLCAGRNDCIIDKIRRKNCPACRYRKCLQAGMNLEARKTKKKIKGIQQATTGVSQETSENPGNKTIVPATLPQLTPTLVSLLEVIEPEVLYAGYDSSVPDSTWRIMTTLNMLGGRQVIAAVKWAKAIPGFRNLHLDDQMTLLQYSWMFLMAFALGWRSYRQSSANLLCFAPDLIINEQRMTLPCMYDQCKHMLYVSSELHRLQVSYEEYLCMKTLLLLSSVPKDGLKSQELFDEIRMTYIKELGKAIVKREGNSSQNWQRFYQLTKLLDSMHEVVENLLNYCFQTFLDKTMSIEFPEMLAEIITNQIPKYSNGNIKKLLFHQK
Chain of Rap guanine nucleotide exchange factor 3 (Homo sapiens) (O95398 whole entry, looked up): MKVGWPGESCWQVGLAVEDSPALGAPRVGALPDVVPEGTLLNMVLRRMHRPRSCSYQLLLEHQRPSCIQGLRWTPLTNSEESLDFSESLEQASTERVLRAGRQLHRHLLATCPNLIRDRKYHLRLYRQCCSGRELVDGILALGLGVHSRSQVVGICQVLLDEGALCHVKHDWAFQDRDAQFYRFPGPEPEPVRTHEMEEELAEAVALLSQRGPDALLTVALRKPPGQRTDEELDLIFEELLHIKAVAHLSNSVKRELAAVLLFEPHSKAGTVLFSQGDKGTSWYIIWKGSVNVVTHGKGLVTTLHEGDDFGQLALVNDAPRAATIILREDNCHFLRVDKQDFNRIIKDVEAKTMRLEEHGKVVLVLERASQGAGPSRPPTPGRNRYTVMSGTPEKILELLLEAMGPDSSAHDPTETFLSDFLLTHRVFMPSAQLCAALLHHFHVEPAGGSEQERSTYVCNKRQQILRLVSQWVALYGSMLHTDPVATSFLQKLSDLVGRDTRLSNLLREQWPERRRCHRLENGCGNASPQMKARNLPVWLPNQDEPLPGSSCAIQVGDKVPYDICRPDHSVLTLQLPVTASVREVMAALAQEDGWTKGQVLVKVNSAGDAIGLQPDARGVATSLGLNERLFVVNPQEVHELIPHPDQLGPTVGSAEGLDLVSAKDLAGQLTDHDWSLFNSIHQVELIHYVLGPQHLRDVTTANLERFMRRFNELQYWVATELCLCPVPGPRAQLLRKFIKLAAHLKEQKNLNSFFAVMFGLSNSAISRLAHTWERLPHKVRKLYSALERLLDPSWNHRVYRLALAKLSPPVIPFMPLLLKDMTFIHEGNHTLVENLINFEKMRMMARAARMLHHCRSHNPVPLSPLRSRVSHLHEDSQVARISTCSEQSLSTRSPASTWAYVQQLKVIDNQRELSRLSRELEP
Chain of Cytochrome P450 2C19 (Homo sapiens) (P33261 whole entry, looked up): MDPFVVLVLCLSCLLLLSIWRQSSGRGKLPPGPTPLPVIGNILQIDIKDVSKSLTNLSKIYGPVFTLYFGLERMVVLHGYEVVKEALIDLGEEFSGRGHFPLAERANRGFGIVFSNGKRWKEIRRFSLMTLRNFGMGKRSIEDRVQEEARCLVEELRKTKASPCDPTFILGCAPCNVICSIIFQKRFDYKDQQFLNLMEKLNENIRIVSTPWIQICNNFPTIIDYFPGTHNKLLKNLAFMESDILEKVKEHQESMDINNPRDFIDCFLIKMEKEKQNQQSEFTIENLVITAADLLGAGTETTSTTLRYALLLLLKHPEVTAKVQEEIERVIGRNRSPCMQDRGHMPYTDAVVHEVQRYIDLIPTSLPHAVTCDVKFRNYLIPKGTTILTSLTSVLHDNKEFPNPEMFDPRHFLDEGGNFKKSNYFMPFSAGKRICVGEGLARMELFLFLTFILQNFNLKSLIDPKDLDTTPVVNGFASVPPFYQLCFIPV
Chain of Fructose-bisphosphate aldolase A (Oryctolagus cuniculus) (P00883 whole entry, looked up): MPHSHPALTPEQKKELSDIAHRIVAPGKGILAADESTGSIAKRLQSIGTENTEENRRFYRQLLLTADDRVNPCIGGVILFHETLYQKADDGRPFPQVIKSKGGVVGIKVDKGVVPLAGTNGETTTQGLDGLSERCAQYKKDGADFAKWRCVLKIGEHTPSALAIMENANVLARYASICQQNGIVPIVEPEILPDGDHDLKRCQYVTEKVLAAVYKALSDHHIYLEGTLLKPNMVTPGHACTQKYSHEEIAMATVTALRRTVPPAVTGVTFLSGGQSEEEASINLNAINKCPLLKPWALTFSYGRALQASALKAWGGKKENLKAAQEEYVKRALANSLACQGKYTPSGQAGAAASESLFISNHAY
Chain of Tumor susceptibility gene 101 protein (Homo sapiens) (Q99816 whole entry, looked up): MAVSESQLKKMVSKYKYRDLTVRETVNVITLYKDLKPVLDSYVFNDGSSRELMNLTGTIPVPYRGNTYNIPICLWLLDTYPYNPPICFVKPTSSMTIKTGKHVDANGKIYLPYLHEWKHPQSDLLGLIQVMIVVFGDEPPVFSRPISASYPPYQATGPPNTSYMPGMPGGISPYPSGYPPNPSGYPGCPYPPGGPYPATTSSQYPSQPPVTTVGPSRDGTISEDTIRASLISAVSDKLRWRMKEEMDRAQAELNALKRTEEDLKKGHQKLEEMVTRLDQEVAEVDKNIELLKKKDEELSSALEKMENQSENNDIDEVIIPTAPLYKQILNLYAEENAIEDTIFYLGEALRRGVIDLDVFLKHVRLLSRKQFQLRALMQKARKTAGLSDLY
Chain of Fructose-bisphosphate aldolase (Giardia intestinalis (strain ATCC 50803 / WB clone C6)) (A8B2U2 whole entry, looked up): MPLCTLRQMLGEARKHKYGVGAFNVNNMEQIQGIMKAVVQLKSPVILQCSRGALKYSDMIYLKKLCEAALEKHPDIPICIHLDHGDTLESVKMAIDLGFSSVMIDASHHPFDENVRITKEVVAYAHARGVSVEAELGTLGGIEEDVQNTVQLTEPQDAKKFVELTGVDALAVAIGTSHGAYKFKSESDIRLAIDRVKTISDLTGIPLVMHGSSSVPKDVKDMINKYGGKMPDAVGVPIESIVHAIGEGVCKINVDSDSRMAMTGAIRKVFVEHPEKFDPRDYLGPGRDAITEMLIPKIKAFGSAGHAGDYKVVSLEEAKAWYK

As to `c1ccc(NN(Cc2cnccn2)c2ccccc2)cc1`, the figures for the activity change, negative = inhibition in assay [1], in assay [3] and in [7] were -14%, -17.6% and 3.55% [at 11.4 µM], respectively. For the same compound, the Potency in assay [2] is 2 µM (active); in assay [5], > 46 µM; in assay [6] it was > 9.22 µM; in [9], 3.16 µM (active); in [11] it was 2 µM (active). Also, in assay [4], the call was inactive. Further, the Potency result in [8], in assay [12], in assay [13], in assay [14], in [15] and in assay [16] was “inactive” each time. The Potency result in [17] was “inactive”. Moreover, in [10], the activity change, positive = activation was -52.2% [at 11.4 µM].
As to `CC(OC(=O)CC1CCCCC1)C(=O)Nc1ccc(S(N)(=O)=O)cc1` (stereo not given), the Potency result in assay [12], in assay [13] and in assay [15] was “inactive” in each case. Moreover, the activation in assay [14] is 2.89% [at 17.1 µM, percent relative to cAMP agonist control]; in assay [17], 15.8% [at 30.8 µM]. For the same compound, the activity change, negative = inhibition in [16] was -10.1% [at 30.8 µM].
As for `O=c1c(-c2ccc(F)cc2)[n+]([O-])c2ccccc2n1OCc1ccccn1`, the Potency entry in assay [12], in [13] and in assay [15] was “inactive” throughout. For the same compound, the activation in [14] is -8.77% [at 17.1 µM, percent relative to cAMP agonist control]; in assay [17], 6.02% [at 30.8 µM]. Moreover, the activity change, negative = inhibition in [16] is 1.53% [at 30.8 µM].
On to `CCN(CC(=O)Nc1ccccc1OC)C(=O)c1ccc(N(C)S(=O)(=O)c2ccc(C)cc2)cc1`, for which the Potency result in assay [12], in [13], in assay [14], in [15], in [16] and in assay [17] was “inactive” in each case.
Consider `COc1cccc(NS(=O)(=O)c2ccc3c(c2)C2C=CCC2C(c2ccc(C(=O)O)cc2)N3)c1` (stereo not given), for which the Potency in assay [12] was 9.53 µM (active). In addition, the Potency result in assay [13], in assay [14], in [15], in assay [16] and in assay [17] was “inactive” in each case.
`CCCc1nc2ccccc2c(=O)n1/N=C/c1ccc(O)c(O)c1`: the call in assay [18], in assay [19], in assay [20] and in [21] was inactive. Also, the Potency result in [12], in [13], in assay [14], in assay [15], in assay [16] and in assay [17] was “inactive” throughout.
Regarding `COC(=O)c1cc(Br)c(=O)n(Cc2ccc3c(c2)OCO3)c1`, the activity change, negative = inhibition in [1] is -2.94% [at 17.2 µM]; in assay [3], 2.18% [at 17.2 µM]; in assay [16], 5.45% [at 30.8 µM]. Besides, in assay [4], the outcome was inactive. The Potency in [5] was > 20.6 µM. Moreover, the Potency result in assay [12], in [13] and in [15] was “inactive” throughout. For the same compound, the activation in [14] is -3.61% [at 17.1 µM, percent relative to cAMP agonist control]; in assay [17] it was 2.16% [at 30.8 µM].
As to `NS(=O)(=O)c1ccc(N=Nc2c[nH]c(=O)c(O)c2)cc1`, the activity change, negative = inhibition in [1] was 8.24%; in [3] it was -22.1%. Besides, the compound was classed as inactive in [4]. Also, the Potency was > 46 µM in [5]; > 9.22 µM in [6]; 18.3 µM (active) in assay [22]; 42.6 µM (active) in assay [12]; 84.9 µM (active) in [15]. For the same compound, the Potency result in assay [8], in assay [13], in assay [14], in assay [16] and in assay [17] was “inactive” each time.
Take `COc1ccc(N(C(=O)c2ccco2)S(=O)(=O)c2cc(OC)ccc2OC)cc1`: the Potency entry in [12], in assay [13], in assay [14], in assay [15], in assay [16] and in [17] was “inactive” each time.
